# What was measured:
# Assay in all cases: yeast three-hybrid, YBZ-1, SC-Leu-His + 0.5 mM 3-AT, 4 days
# Conditions in all cases: tags: N-Gal4 AD-HA kept; label: inside an RPR1-promoter hybrid RNA with tandem MS2 sites; ssRNA
# [1] = molecular target: PUM1 PUF domain R3-MRY (Homo sapiens, UniProt Q14671 828-1176, C935M;Q939Y)
# In short: (§1)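 The interaction score is the log change in variant frequency from input to selection. Scores were computed in log2 with a pseudocount of 1 for absent variants, using Illumina sequencing of PCR-amplified repeat regions. The input came from four days on SC-Leu and the selection from four days on SC-Leu-His + 0.5 mM 3-AT. The cells were strain YBZ-1 (LexA–MS2 coat fusion, HIS3 reporter) co-expressing Pumilio-1 PUF domain libraries and matching RNA elements from a centromeric plasmid.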
# [2] = molecular target: PUM1 PUF domain R3-QCD (Homo sapiens, UniProt Q14671 828-1176, C935Q;R936C;Q939D)
# In short: as §1
# [3] = molecular target: PUM1 PUF domain R3-APD (Homo sapiens, UniProt Q14671 828-1176, C935A;R936P;Q939D)
# In short: as §1
# [4] = molecular target: PUM1 PUF domain R3-IWD (Homo sapiens, UniProt Q14671 828-1176, C935I;R936W;Q939D)
# In short: as §1
# [5] = molecular target: PUM1 PUF domain R3-RRA (Homo sapiens, UniProt Q14671 828-1176, C935R;Q939A)
# In short: as §1
# [6] = molecular target: PUM1 PUF domain R8-RWW (Homo sapiens, UniProt Q14671 828-1176, N1122R;Y1123W;Q1126W)
# In short: as §1
# [7] = molecular target: PUM1 PUF domain R4-CRG (Homo sapiens, UniProt Q14671 828-1176, N971C;H972R;Q975G)
# In short: as §1
# [8] = molecular target: PUM1 PUF domain R5-LYS (Homo sapiens, UniProt Q14671 828-1176, C1007L;R1008Y;Q1011S)
# In short: as §1
# [9] = molecular target: PUM1 PUF domain R4-VGY (Homo sapiens, UniProt Q14671 828-1176, N971V;H972G;Q975Y)
# In short: as §1
# [10] = molecular target: PUM1 PUF domain R8-QFC (Homo sapiens, UniProt Q14671 828-1176, N1122Q;Y1123F;Q1126C)
# In short: as §1
# [11] = molecular target: PUM1 PUF domain R1-GYR (Homo sapiens, UniProt Q14671 828-1176, S863G;R864Y;Q867R)
# In short: as §1
# [12] = molecular target: PUM1 PUF domain R1-KYQ (Homo sapiens, UniProt Q14671 828-1176, S863K;R864Y)
# In short: as §1
# [13] = molecular target: PUM1 PUF domain R4-DHQ (Homo sapiens, UniProt Q14671 828-1176, N971D)
# In short: as §1
# [14] = molecular target: PUM1 PUF domain R4-HNL (Homo sapiens, UniProt Q14671 828-1176, N971H;H972N;Q975L)
# In short: as §1
# [15] = molecular target: PUM1 PUF domain R5-GVQ (Homo sapiens, UniProt Q14671 828-1176, C1007G;R1008V)
# In short: as §1
# [16] = molecular target: PUM1 PUF domain R5-ESE (Homo sapiens, UniProt Q14671 828-1176, C1007E;R1008S;Q1011E)
# In short: as §1
# Chain of PUM1 PUF domain R1-GYR (Q14671 828-1176 S863G/R864Y/Q867R): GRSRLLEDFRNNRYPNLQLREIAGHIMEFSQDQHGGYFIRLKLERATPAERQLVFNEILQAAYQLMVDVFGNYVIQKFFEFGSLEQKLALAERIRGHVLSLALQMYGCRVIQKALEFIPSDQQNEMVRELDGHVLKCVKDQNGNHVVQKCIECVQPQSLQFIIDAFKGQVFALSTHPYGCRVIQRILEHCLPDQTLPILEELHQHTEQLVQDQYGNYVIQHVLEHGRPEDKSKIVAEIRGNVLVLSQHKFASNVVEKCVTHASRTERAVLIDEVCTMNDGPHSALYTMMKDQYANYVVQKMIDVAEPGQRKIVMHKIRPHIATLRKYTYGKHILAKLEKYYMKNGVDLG
# Chain of PUM1 PUF domain R4-DHQ (Q14671 828-1176 N971D): as the sequence (Q14671 828-1176 S863G/R864Y/Q867R) above, with G36S, Y37R, R40Q, N144D counted along it
# Chain of PUM1 PUF domain R3-MRY (Q14671 828-1176 C935M/Q939Y): as the sequence (Q14671 828-1176 S863G/R864Y/Q867R) above, with G36S, Y37R, R40Q, C108M, Q112Y counted along it
# Chain of PUM1 PUF domain R4-HNL (Q14671 828-1176 N971H/H972N/Q975L): as the sequence (Q14671 828-1176 S863G/R864Y/Q867R) above, with G36S, Y37R, R40Q, N144H, H145N, Q148L counted along it
# Chain of PUM1 PUF domain R8-RWW (Q14671 828-1176 N1122R/Y1123W/Q1126W): as the sequence (Q14671 828-1176 S863G/R864Y/Q867R) above, with G36S, Y37R, R40Q, N295R, Y296W, Q299W counted along it
# Chain of PUM1 PUF domain R5-GVQ (Q14671 828-1176 C1007G/R1008V): as the sequence (Q14671 828-1176 S863G/R864Y/Q867R) above, with G36S, Y37R, R40Q, C180G, R181V counted along it
# Chain of PUM1 PUF domain R4-CRG (Q14671 828-1176 N971C/H972R/Q975G): as the sequence (Q14671 828-1176 S863G/R864Y/Q867R) above, with G36S, Y37R, R40Q, N144C, H145R, Q148G counted along it
# Chain of PUM1 PUF domain R3-APD (Q14671 828-1176 C935A/R936P/Q939D): as the sequence (Q14671 828-1176 S863G/R864Y/Q867R) above, with G36S, Y37R, R40Q, C108A, R109P, Q112D counted along it
# Chain of PUM1 PUF domain R5-LYS (Q14671 828-1176 C1007L/R1008Y/Q1011S): as the sequence (Q14671 828-1176 S863G/R864Y/Q867R) above, with G36S, Y37R, R40Q, C180L, R181Y, Q184S counted along it
# Chain of PUM1 PUF domain R3-QCD (Q14671 828-1176 C935Q/R936C/Q939D): as the sequence (Q14671 828-1176 S863G/R864Y/Q867R) above, with G36S, Y37R, R40Q, C108Q, R109C, Q112D counted along it
# Chain of PUM1 PUF domain R1-KYQ (Q14671 828-1176 S863K/R864Y): as the sequence (Q14671 828-1176 S863G/R864Y/Q867R) above, with G36K, R40Q counted along it
# Chain of PUM1 PUF domain R3-RRA (Q14671 828-1176 C935R/Q939A): as the sequence (Q14671 828-1176 S863G/R864Y/Q867R) above, with G36S, Y37R, R40Q, C108R, Q112A counted along it
# Chain of PUM1 PUF domain R5-ESE (Q14671 828-1176 C1007E/R1008S/Q1011E): as the sequence (Q14671 828-1176 S863G/R864Y/Q867R) above, with G36S, Y37R, R40Q, C180E, R181S, Q184E counted along it
# Chain of PUM1 PUF domain R4-VGY (Q14671 828-1176 N971V/H972G/Q975Y): as the sequence (Q14671 828-1176 S863G/R864Y/Q867R) above, with G36S, Y37R, R40Q, N144V, H145G, Q148Y counted along it
# Chain of PUM1 PUF domain R3-IWD (Q14671 828-1176 C935I/R936W/Q939D): as the sequence (Q14671 828-1176 S863G/R864Y/Q867R) above, with G36S, Y37R, R40Q, C108I, R109W, Q112D counted along it
# Chain of PUM1 PUF domain R8-QFC (Q14671 828-1176 N1122Q/Y1123F/Q1126C): as the sequence (Q14671 828-1176 S863G/R864Y/Q867R) above, with G36S, Y37R, R40Q, N295Q, Y296F, Q299C counted along it
sequence,measurement,setting,value
GGCUAGAACUAGUGGAUCCCCCGGCGCCCGGCGGCUCGAGCCCGGGUAAGUGUAAGUAGUCUGCAUGCCGCCGGGCGCCAUGCCUGCAGGUCGACUCUAGAAAACAUG,binding signal,[1],4.3 log2 enrichment (interaction score)
same,binding signal,[2],3.09 log2 enrichment (interaction score)
same,binding signal,[3],6.54 log2 enrichment (interaction score)
same,binding signal,[4],4.83 log2 enrichment (interaction score)
GGCUAGAACUAGUGGAUCCCCCGGCGCCCGGCGGCUCGAGCCCGGGUAAGUGUAAUUAGUCUGCAUGCCGCCGGGCGCCAUGCCUGCAGGUCGACUCUAGAAAACAUG,binding signal,[1],1.32 log2 enrichment (interaction score)
same,binding signal,[5],3.19 log2 enrichment (interaction score)
GGCUAGAACUAGUGGAUCCCCCGGCGCCCGGCGGCUCGAGCCCGGGUAAGUGUAAAUAGUCUGCAUGCCGCCGGGCGCCAUGCCUGCAGGUCGACUCUAGAAAACAUG,binding signal,[3],4.44 log2 enrichment (interaction score)
same,binding signal,[6],4.93 log2 enrichment (interaction score)
same,binding signal,[7],4.02 log2 enrichment (interaction score)
same,binding signal,[8],3.11 log2 enrichment (interaction score)
same,binding signal,[9],2.38 log2 enrichment (interaction score)
GGCUAGAACUAGUGGAUCCCCCGGCGCCCGGCGGCUCGAGCCCGGGUAAGCGUAAAUAGUCUGCAUGCCGCCGGGCGCCAUGCCUGCAGGUCGACUCUAGAAAACAUG,binding signal,[6],5.89 log2 enrichment (interaction score)
same,binding signal,[10],3.87 log2 enrichment (interaction score)
GGCUAGAACUAGUGGAUCCCCCGGCGCCCGGCGGCUCGAGCCCGGGUAAGUGUAAAUCGUCUGCAUGCCGCCGGGCGCCAUGCCUGCAGGUCGACUCUAGAAAACAUG,binding signal,[11],4.99 log2 enrichment (interaction score)
same,binding signal,[12],4.96 log2 enrichment (interaction score)
GGCUAGAACUAGUGGAUCCCCCGGCGCCCGGCGGCUCGAGCCCGGGUAAGUGUAAAUUGUCUGCAUGCCGCCGGGCGCCAUGCCUGCAGGUCGACUCUAGAAAACAUG,binding signal,[11],2.71 log2 enrichment (interaction score)
GGCUAGAACUAGUGGAUCCCCCGGCGCCCGGCGGCUCGAGCCCGGGUAAGUGUACAUAGUCUGCAUGCCGCCGGGCGCCAUGCCUGCAGGUCGACUCUAGAAAACAUG,binding signal,[13],2.4 log2 enrichment (interaction score)
same,binding signal,[14],2.04 log2 enrichment (interaction score)
GGCUAGAACUAGUGGAUCCCCCGGCGCCCGGCGGCUCGAGCCCGGGUAAGUGUAUAUAGUCUGCAUGCCGCCGGGCGCCAUGCCUGCAGGUCGACUCUAGAAAACAUG,binding signal,[13],5.32 log2 enrichment (interaction score)
same,binding signal,[7],1.29 log2 enrichment (interaction score)
same,binding signal,[14],3.45 log2 enrichment (interaction score)
GGCUAGAACUAGUGGAUCCCCCGGCGCCCGGCGGCUCGAGCCCGGGUAAGUGUUAAUAGUCUGCAUGCCGCCGGGCGCCAUGCCUGCAGGUCGACUCUAGAAAACAUG,binding signal,[8],3.82 log2 enrichment (interaction score)
same,binding signal,[15],2.71 log2 enrichment (interaction score)
GGCUAGAACUAGUGGAUCCCCCGGCGCCCGGCGGCUCGAGCCCGGGUAAGUGUGAAUAGUCUGCAUGCCGCCGGGCGCCAUGCCUGCAGGUCGACUCUAGAAAACAUG,binding signal,[15],2.24 log2 enrichment (interaction score)
same,binding signal,[16],2.77 log2 enrichment (interaction score)
